Test results published in the supplement of paper PMC8877412.
Where a name gives a salt, the structure may show the parent alone. ± gives the uncertainty stated by the source.

The compounds below were run on NCC-PMP1-C1 (assay: cell viability relative to DMSO control; higher = less growth inhibition). Conditions: 10 µM; 72 h.
Procedure: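 NCC-PMP1-C1 pseudomyxoma peritonei cells were seeded in 384-well plates coated with Matrigel and MEF (1e4 cells). Viability was read after 72 h by CCK-8 and expressed as % of the DMSO control, mean ± SD of duplicates.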
CS(=O)(=O)c1ccc(C(=O)Nc2ccc(Cl)c(-c3ccccn3)c2)c(Cl)c1 [Vismodegib (GDC-0449)] was tested, and the cell viability was 90.5 ± 3.3%. Compound Cc1ccc(S(=O)(=O)Nc2nc3ccccc3nc2Nc2ccc3nsnc3c2)cc1 [XL147 analog] has a cell viability of 96.2 ± 9%. Work on Cc1ccc(-n2[nH]c(C)c(N=Nc3cccc(-c4cccc(C(=O)O)c4)c3O)c2=O)cc1C [Eltrombopag Olamine] yielded a cell viability of 113 ± 3.3%. CCN1CCN(c2ccc(Nc3cc(N(C)C(=O)Nc4c(Cl)c(OC)cc(OC)c4Cl)ncn3)cc2)CC1 showed a cell viability of 56.5 ± 0.47%. With Clc1ccc(C(c2ccccc2Cl)C(Cl)Cl)cc1 (stereo not given) [Mitotane] the cell viability was 106.8 ± 1%. NC(=O)NO [Hydroxyurea] gave a cell viability of 136 ± 8.1%. CO[C@@]12[C@H](COC(N)=O)C3=C(C(=O)C(C)=C(N)C3=O)N1C[C@@H]1N[C@@H]12 [Mitomycin C] was tested, and the cell viability was 60.3 ± 9.8%. CN(N=O)C(=O)NC1C(O)OC(CO)C(O)C1O (stereo not given) [Streptozotocin (STZ)] showed a cell viability of 111 ± 3.5%. C[C@@]12C[C@@]3(O)O[C@@H](O1)[C@]1(COC(=O)c4ccccc4)[C@H]3C[C@@]12O[C@@H]1O[C@H](CO)[C@@H](O)[C@H](O)[C@H]1O [Paeoniflorin] showed a cell viability of 78.6 ± 9%. With COc1c2occc2cc2ccc(=O)oc12 [Methoxsalen] the cell viability was 92.6 ± 16%. O=NN(CCCl)C(=O)NC1CCCCC1 [Lomustine] gave a cell viability of 105 ± 11%. CC(=O)OCC(CCn1cnc2cnc(N)nc21)COC(C)=O [Famciclovir] was tested, and the cell viability was 94.3 ± 12%. Nc1cccc2c1C(=O)N(C1CCC(=O)NC1=O)C2=O (stereo not given) [Pomalidomide] gave a cell viability of 99.2 ± 2.3%. For NCC(=O)CCC(=O)O [5-Aminolevulinic acid HCl], the cell viability was 102.7 ± 0.67%. C/C=C1\NC(=O)[C@H]2CSSCC/C=C/[C@H](CC(=O)N[C@H](C(C)C)C(=O)N2)OC(=O)[C@H](C(C)C)NC1=O [Romidepsin (FK228, Depsipeptide)] gave a cell viability of 22.2 ± 22%. For O=C(CCBr)N1CCN(C(=O)CCBr)CC1 [Pipobroman-D8], the cell viability was 84 ± 7.7%. O=C(O)CCCN1CCC(O[C@@H](c2ccc(Cl)cc2)c2ccccn2)CC1 [Bepotastine Besilate] was tested, and the cell viability was 2.73 ± 16%. With COC(=O)C1=C(C#N)NC(C)=C(C(=O)OC(C)C)C1c1cccc([N+](=O)[O-])c1 (stereo not given) [Nilvadipine] the cell viability was 82.8 ± 3.3%. For CC(C)(C#N)c1cc(Cn2cncn2)cc(C(C)(C)C#N)c1 [Anastrozole], the cell viability was 110 ± 6.5%. Work on Cc1ccc(Nc2nccc(N(C)c3ccc4c(C)n(C)nc4c3)n2)cc1S(N)(=O)=O yielded a cell viability of 72.5 ± 0.73%. Work on C[C@@H](CN1CC(=O)NC(=O)C1)N1CC(=O)NC(=O)C1 [Dexrazoxane] yielded a cell viability of 94.8 ± 15%. In the case of C#Cc1cccc(Nc2ncnc3cc(OCCOC)c(OCCO)cc23)c1, the cell viability is reported as 49.1 ± 7.9%. Nc1nc2n[nH]nc2c(=O)[nH]1 [Azaguanine-8] showed a cell viability of 55.8 ± 6.5%. CCCCCCNC(=O)n1cc(F)c(=O)[nH]c1=O [Carmofur] was tested, and the cell viability was 96.6 ± 12%. For C#Cc1cccc(Nc2ncnc3cc(OCCOC)c(OCCOC)cc23)c1 [Erlotinib HCl (OSI-744)], the cell viability was 74.6 ± 2.7%. Compound COc1cc(Nc2c(C#N)cnc3cc(OCCCN4CCN(C)CC4)c(OC)cc23)c(Cl)cc1Cl [Bosutinib (SKI-606)] has a cell viability of 52.4 ± 0.73%. CCCS(=O)(=O)Nc1ccc(F)c(C(=O)c2c[nH]c3ncc(-c4ccc(Cl)cc4)cc23)c1F [Vemurafenib (PLX4032, RG7204)] gave a cell viability of -12.5 ± 0.2%. Work on CC(=O)O[C@@]12CO[C@@H]1C[C@H](O)[C@@]1(C)C(=O)[C@H](O)C3=C(C)[C@@H](OC(=O)[C@H](O)[C@@H](NC(=O)OC(C)(C)C)c4ccccc4)C[C@@](O)([C@@H](OC(=O)c4ccccc4)[C@H]21)C3(C)C [Docetaxel] yielded a cell viability of 72.1 ± 2.1%. CCc1ccc(CCOc2ccc(CC3SC(=O)NC3=O)cc2)nc1 (stereo not given) [Pioglitazone] gave a cell viability of 92.8 ± 5.5%. COc1cc2nccc(Oc3ccc(NC(=O)C4(C(=O)Nc5ccc(F)cc5)CC4)cc3)c2cc1OC gave a cell viability of 48.9 ± 2.8%. O=S(=O)(O)CCS [Mesna] showed a cell viability of -9.24%. In the case of COc1cc2c(cc1O)CC[C@@H]1[C@@H]2CC[C@]2(C)[C@@H](O)CC[C@@H]12 [2-Methoxyestradiol (2-MeOE2)], the cell viability is reported as 98 ± 4%. COc1cc(N2CCC(N3CCN(C)CC3)CC2)ccc1Nc1ncc(Cl)c(Nc2ccccc2S(=O)(=O)C(C)C)n1 gave a cell viability of 38.3 ± 2.1%. CNNCc1ccc(C(=O)NC(C)C)cc1 [Procarbazine HCl] was tested, and the cell viability was 100 ± 22%. N=C(N)NC(=N)N1CCOCC1 [Moroxydine HCl] was tested, and the cell viability was 104 ± 11%. Work on CCN(CC)CCOc1ccc(C(=C(Cl)c2ccccc2)c2ccccc2)cc1 [Clomifene citrate] yielded a cell viability of -6.65 ± 0.33%. In the case of C[C@]1(O)C[C@@H](c2nc(-c3ccc4ccc(-c5ccccc5)nc4c3)c3c(N)nccn32)C1 [Linsitinib (OSI-906)], the cell viability is reported as 58.9 ± 2.1%. For COc1cc([C@@H]2c3cc4c(cc3[C@@H](O[C@@H]3O[C@@H]5CO[C@@H](C)O[C@H]5[C@H](O)[C@H]3O)[C@H]3COC(=O)[C@H]23)OCO4)cc(OC)c1O [Etoposide], the cell viability was 61.1 ± 1.9%. Compound CCc1c2c(nc3ccc(OC(=O)N4CCC(N5CCCCC5)CC4)cc13)-c1cc3c(c(=O)n1C2)COC(=O)[C@]3(O)CC [Irinotecan HCl Trihydrate] has a cell viability of 101 ± 4.5%. O=P(O)(O)C(O)(Cn1ccnc1)P(=O)(O)O [Zoledronic Acid] gave a cell viability of 109 ± 6%.
